Hits are enriched below; roughly 4.5% of the tested compounds scored in any of these assays.
Mdm2-MdmX inh – disrupts the human Mdm2-MdmX interaction; O15151+Q00987; SaOS-2 split-luciferase Mdm2/MdmX complementation, luminescence; inhibition, % at 8 µM; 330,000 tested, 3% active; AID 485346;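 active = inhibition of at least 50% at 8 µM in the primary screen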
Target sequence (O15151 whole entry, looked up): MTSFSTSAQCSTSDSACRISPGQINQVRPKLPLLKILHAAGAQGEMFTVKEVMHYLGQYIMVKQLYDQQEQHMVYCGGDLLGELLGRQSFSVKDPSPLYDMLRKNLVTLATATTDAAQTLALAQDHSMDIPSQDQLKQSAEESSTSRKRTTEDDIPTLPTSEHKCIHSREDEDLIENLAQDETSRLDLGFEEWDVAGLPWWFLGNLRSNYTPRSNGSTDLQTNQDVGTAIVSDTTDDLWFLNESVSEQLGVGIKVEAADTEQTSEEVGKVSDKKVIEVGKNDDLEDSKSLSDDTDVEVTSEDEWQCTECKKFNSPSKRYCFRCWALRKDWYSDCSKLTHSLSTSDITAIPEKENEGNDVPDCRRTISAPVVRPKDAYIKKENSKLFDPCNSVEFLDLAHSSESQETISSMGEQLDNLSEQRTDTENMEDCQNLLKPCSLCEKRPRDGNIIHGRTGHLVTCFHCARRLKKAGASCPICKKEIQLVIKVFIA
Target sequence (Q00987 whole entry, looked up): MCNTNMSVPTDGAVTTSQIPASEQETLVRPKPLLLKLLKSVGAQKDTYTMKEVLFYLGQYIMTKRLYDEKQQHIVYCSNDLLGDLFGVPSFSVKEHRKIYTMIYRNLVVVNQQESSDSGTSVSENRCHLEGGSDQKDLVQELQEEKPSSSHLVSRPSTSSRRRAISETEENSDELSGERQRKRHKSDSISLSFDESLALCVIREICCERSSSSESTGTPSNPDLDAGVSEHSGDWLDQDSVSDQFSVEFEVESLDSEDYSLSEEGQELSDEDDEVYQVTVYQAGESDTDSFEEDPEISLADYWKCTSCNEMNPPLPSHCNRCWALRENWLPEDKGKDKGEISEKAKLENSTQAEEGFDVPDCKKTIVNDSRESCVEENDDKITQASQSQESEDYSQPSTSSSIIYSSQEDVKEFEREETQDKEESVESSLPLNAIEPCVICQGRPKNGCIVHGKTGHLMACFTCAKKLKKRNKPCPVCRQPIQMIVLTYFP
CSC inhib – cancer stem cell inhibition; inhibition, % at 7.5 µM; cancer stem cell-like cells viability, luminescence; AID 2717; 300,000 tested, 1.1% active; in the data active = inhibition above about 75%; tested in HMLE shEcad cells
697 NFkB inh – inhibitors of the PMA/ionomycin-induced NF-kB reporter in 697 B cells; 697 B-cell NF-kB luciferase reporter, 16 h; inhibition, % at 4 µM; 330,000 tested, 0.33% active; in the data active = inhibition above about 35%
Beta cell apopt – beta cell apoptosis inhibition; 300,000 tested, 0.8% active; protection from apoptosis, % (test concentration not listed); INS-1E cytokine-induced death, ATP luminescence, 48 h; percent of positive-control rescue, neutral wells zero;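 active = Every replicate reaches about 75%, or at least half do and their mean reaches it too, limit read from the data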;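 note: 0% = cytokine-treated negative control wells and 100% = positive control rescue; higher means more ATP so stronger rescue from cytokine killing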
Jurkat NFkB inh – inhibitors of the PMA/ionomycin-induced NF-kB reporter in Jurkat cells | PMA/ionomycin-induced NF-kB luciferase reporter, luminescence | inhibition, % at 4 µM | 330,000 tested, 0.53% active | AID 435003; in the data active = inhibition above about 50%
Gli-Sufu block – Gli-Sufu pathway antagonism; 340,000 tested, 0.74% active; AID 588413; inhibition, % at 5 µM; Sufu-KO-LIGHT fibroblasts, Gli luciferase reporter luminescence;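 active = inhibition above about 55%, limit read from the data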;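 note: 0% = DMSO-treated cells and 100% = wells with medium but no cells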
Jurkat NFkB conf – lowers PMA/ionomycin-induced NF-kB signal in Jurkat cells; inhibition, % at 4 µM; shares compounds with Jurkat NFkB inh; AID 435020; Jurkat NF-kB luciferase, 16 h; 2,700 tested, 27% active;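 active = inhibition reaching about 45% at 4 µM in either replicate, limit read from the data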;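 note: plate controls were PMA/ionomycin stimulated DMSO wells for no effect and unstimulated DMSO wells for full effect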
697 NFkB conf – inhibitors of the PMA/ionomycin-induced NF-kB reporter in 697 B cells, retest. shares compounds with 697 NFkB inh. 697 B-cell NF-kB luciferase, 16 h. inhibition, % at 4 µM. 2,000 tested, 35% active. AID 449746; in the data active = inhibition mostly above about 28%, no sharp cut-off; inactive = mostly below about 22%
Mdm2-MdmX conf – confirmation of human Mdm2/MdmX interaction inhibitors; shares compounds with Mdm2-MdmX inh; Mdm2-MdmX binding, luminescent assay; inhibition, % at 8 µM; 10,000 tested, 55% active; in the data active = inhibition above about 40%
FLuc counter – inhibits full-length luciferase, flagging false Mdm2/MdmX hits; shares compounds with Mdm2-MdmX inh; SaOS-2 full-length luciferase counterscreen, luminescence; inhibition, % at 8 µM; 6,200 tested, 77% active; AID 504607;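 active = mean inhibition at 8 µM reaching about 37%, which flags the compound as non-specific, limit read from the data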;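 note: p53-null SaOS-2 cells with luciferase driven by a doxycycline-inducible promoter; compound on cells about two nights before reading with doxycycline added after day one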
Gli antag conf – confirmation of Gli-SUFU pathway antagonists; shares compounds with Gli-Sufu block; Sufu-KO-LIGHT cells, Gli luciferase reporter, luminescence; inhibition, % at 5 µM; 2,500 tested, 40% active; AID 602428;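 active = mean inhibition at 5 µM reaching about 45%, limit read from the data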;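 note: plate controls were DMSO-treated cells for no effect and wells lacking cells for full effect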
SufuKO cytotox – cytotoxicity counter-screen for Gli-SUFU antagonists. cytotoxicity, % at 5 µM. Sufu-KO-LIGHT cells cytotoxicity, ATP luminescence. AID 651994. shares compounds with Gli-Sufu block. 2,500 tested, 32% active;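 active = mean cytotoxicity at 5 µM above about 25%, limit read from the data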;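 note: cells exposed to compound overnight for roughly 16 to 18 hours; plate controls were DMSO wells with cells for no effect and medium without cells for full effect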
Wnt3a counter – counter-screen for Gli-SUFU antagonists: Wnt3a reporter inhibition | AID 651995 | 2,500 tested, 20% active | Wnt-LIGHT cells, Wnt3a-driven luciferase reporter, luminescence | inhibition, % at 6.25 µM | shares compounds with Gli-Sufu block;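 active = mean inhibition above about 25%, limit read from the data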
* hit, by the source's call; . = no result given.

SMILES	Mdm2-MdmX inh	CSC inhib	697 NFkB inh	Beta cell apopt	Jurkat NFkB inh	Gli-Sufu block	697 NFkB conf	others
O=C(Nc1ccc2c(c1)CCC2)c1ccccc1	-214	4	-242	14	-159	-118	.	Jurkat NFkB conf=-154
CC1=C([N+](=O)[O-])C(c2cccc(Br)c2)C2=C(N1)c1ccccc1C2=O (centres undefined)	74*	53	-14	37	54*	36	.	Jurkat NFkB conf=20;Mdm2-MdmX conf=66*;FLuc counter=84*
COc1ccc(/C=N\NC(=O)c2cccc(F)c2)cc1COc1ccccc1	58*	60	12	0	52*	49	.	Jurkat NFkB conf=53*;Mdm2-MdmX conf=64*;FLuc counter=75*
Oc1[nH]c2ccccc2c1N=Nc1nc2ccccc2s1	-4	3	-227	-3	-174	-78	.	Jurkat NFkB conf=-92
Cc1cccc2c1NC(=O)C2(c1ccc(O)cc1)c1ccc(O)cc1	20	.	-19	-1	19	21	.
COc1cccc(N2CCN(c3ncnc4c3[nH]c3ccc(F)cc34)CC2C)c1 (centres undefined)	98*	-9	71*	110*	10	91*	91*	Mdm2-MdmX conf=100*;FLuc counter=1
O=C(Nc1ccc(S(=O)(=O)N2CCN(Cc3ccccc3)CC2)cc1)c1cnccn1	10	-3	-6	44	57*	58*	.	Jurkat NFkB conf=54*;Gli antag conf=60*;SufuKO cytotox=33*;Wnt3a counter=29*
N=c1c2c(n(Cc3ccc(Br)cc3)c3c1CCC3)CCCC2	43	13	52*	115*	53*	88*	32*	Jurkat NFkB conf=40;Gli antag conf=89*;SufuKO cytotox=38*;Wnt3a counter=54*
COc1cccc(NC(=O)COC(=O)CNC(=O)C2CCCCC2)c1	-4	-6	11	-1	-4	6	.
Cc1ccc(N(C)S(=O)(=O)c2ccc(-c3cnc(C4CC4)o3)cc2)cc1	61*	72	-4	25	52*	16	.	Jurkat NFkB conf=52*;Mdm2-MdmX conf=55*;FLuc counter=79*
COCCn1c(C)c(C)c2c(NCCc3ccccc3)ncnc21	46	-2	-281	8	-77	25	-29
COc1ccc(CCN2CC(C(=O)NCCc3ccc(C(F)(F)F)cc3)CCC2=O)cc1 (centres undefined)	-5	.	-23	.	-17	52	.	Gli antag conf=9;SufuKO cytotox=17;Wnt3a counter=-53
COc1cc(-c2c(-c3cc(OC)c(OC)c(OC)c3)noc2C)ccc1F	84*	58	-280	63	71*	51	-162	Jurkat NFkB conf=47*;Mdm2-MdmX conf=88*;FLuc counter=107*;Gli antag conf=67*;SufuKO cytotox=65*;Wnt3a counter=0
Cc1cccc(C(=O)NCC(c2cccs2)N2CCOCC2)c1 (centres undefined)	0	7	22	-11	12	-10	.
CN(C)CCNC(=O)c1cc2c(s1)-c1ccc(Cl)cc1SC2	100*	102*	-21	-9	62*	14	.	Jurkat NFkB conf=1;Mdm2-MdmX conf=87*;FLuc counter=57*
CCCCC1(Br)C(=O)N(c2ccccc2)N(c2ccccc2)C1=O	3	21	14	-1	-5	-9	.
CCOC(=O)C(C)Oc1cccc2c(=O)n(CC(=O)NCc3ccccc3)ccc12 (centres undefined)	66*	43	-17	13	72*	58*	.	Jurkat NFkB conf=57*;Mdm2-MdmX conf=50*;FLuc counter=67*;Gli antag conf=48*;SufuKO cytotox=55*;Wnt3a counter=6
CC(C)(C)c1ccc(S(=O)(=O)N2CCN(C(=O)C3=COCCO3)CC2)cc1	16	.	14	2	3	.	.
NC(=O)c1ccsc1NC(=O)c1ccc(N2CCCC2=O)cc1	-170	35	-139	9	-161	-107	.	Jurkat NFkB conf=-70
CCOc1ccc(S(=O)(=O)NCc2ccncc2)cc1	6	22	100*	116*	72*	82*	93*	Jurkat NFkB conf=70*;Gli antag conf=79*;SufuKO cytotox=37*;Wnt3a counter=47*
CCN(CC)c1ccc(CNc2nc3ccccc3n2CCN2CCOCC2)cc1	1	-5	-27	2	0	52	.	Gli antag conf=31;SufuKO cytotox=24;Wnt3a counter=-39
CCOc1cc(S(=O)(=O)NCc2ccncc2)ccc1Cl	34	-2	58*	111*	65*	78*	98*	Jurkat NFkB conf=68*;Gli antag conf=79*;SufuKO cytotox=42*;Wnt3a counter=2
O=C(Nc1ccccc1)c1cc(-c2ccccc2Cl)no1	-89	-7	0	-3	-172	-8	.	Jurkat NFkB conf=-41
CCOC(=O)c1ccc(N2CCOCC2)c(NC(=O)c2c(-c3ccccc3)noc2C)c1	60*	53	-17	.	64*	-4	.	Jurkat NFkB conf=13;Mdm2-MdmX conf=67*;FLuc counter=54*
COc1ccc(-c2nnc(SCC(C)C)o2)cc1	-209	-13	-196	1	-189	-41	.	Jurkat NFkB conf=-94
SMILES	Mdm2-MdmX inh	CSC inhib	697 NFkB inh	Beta cell apopt	Jurkat NFkB inh	Gli-Sufu block	697 NFkB conf	others
COc1ccccc1-c1cc(C(F)(F)F)nc(N2CCCC2)n1	-4	3	-24	8	3	7	.
COc1cc(C2C3=C(Nc4ncnn42)c2ccccc2CC3)cc(OC)c1OC (centres undefined)	66*	2	4	35	75*	36	.	Jurkat NFkB conf=61*;Mdm2-MdmX conf=67*;FLuc counter=131*
CCn1nc(C)c(CNC(=O)c2ccc(OC3CCN(Cc4ccccn4)CC3)cc2)c1C	2	-5	11	79*	65*	64*	.	Jurkat NFkB conf=57*;Gli antag conf=66*;SufuKO cytotox=33*;Wnt3a counter=38*
CCCOc1ccc(/C=N/Nc2ccccc2[N+](=O)[O-])c(O)c1	45	.	-284	0	-62	30	-48
COc1ccc(/C=c2/sc3n(c2=O)C(c2ccccc2OC)C2=C(N=3)c3ccccc3CC2)cc1O (centres undefined)	70*	64	-15	30	70*	15	.	Jurkat NFkB conf=51*;Mdm2-MdmX conf=87*;FLuc counter=30
NC(=O)Cn1ccc(O)c(Cc2ccc(Cl)cc2Cl)c1=O	1	7	14	2	-19	12	.
Cc1nc2ccc(NC(=O)c3cc(Cl)ccn3)cc2s1	-128	6	-197	-1	-162	-139	.	Jurkat NFkB conf=-109
CCOc1ccc2nc(C)cc(Nc3cccc([N+](=O)[O-])c3)c2c1	100*	15	7	4	77*	45	.	Jurkat NFkB conf=34;Mdm2-MdmX conf=100*;FLuc counter=51*
Cc1c(NC(=S)NC(NC(=O)C(C)(C)C)C(Cl)(Cl)Cl)c(=O)n(-c2ccccc2)n1C (centres undefined)	-22	7	2	0	-9	51	.	Gli antag conf=25;SufuKO cytotox=1;Wnt3a counter=6
COc1ccc(-c2cc(C(F)(F)F)nc(SCC(=O)Nc3ccc4c(c3)OCO4)n2)cc1	44	0	3	12	11	1	.

Screening data: PubChem BioAssay, several laboratories
